According to PubChem BioAssay (NCATS):
Results filed as inconclusive are left out. Activity calls are given as the source filed them. Calls come from the whole dose curve; as a rule, active = well fitted cell-killing curve with a large enough effect; inconclusive = small, poorly fitted or top-dose-only effect, or effect the other way; inactive = no such curve, though single readings can be large or run the other way.

assay: Quantitative High-Throughput drug screen in 47 multiple myeloma cell lines against the NCATS MIPE library collection: PCM6_Riken cell viability assay (AID 1919870); details: CellTiter-Glo ATP, 48 h; series mostly up to 45.8 µM
Outline: (§1)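 qHTS format: cells plated (500/well), pin-dosed with MIPE 4.0 compounds, kept 48 h at 37 °C. Readout was CellTiter-Glo luminescence, median RLU.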
Note: nearly all actives have a fitted effect of over 30% in size.
Potency is the fitted concentration of half-maximal effect.

Structure (SMILES) | Potency
O=C(N[C@@H](c1ccccc1)[C@@H]1CCCCN1)c1cccc(C(F)(F)F)c1Cl | 23.5 µM (active)
Clc1ccc(COC(Cn2ccnc2)c2ccc(Cl)cc2Cl)cc1 (configuration not stated) | 20.9 µM (active)
Clc1ccc(CCC(Cn2ccnc2)Sc2c(Cl)cccc2Cl)cc1 (configuration not stated) | 18.7 µM (active)
C=CCc1ccc(O)c(-c2ccc(O)c(CC=C)c2)c1 | 20.9 µM (active)
COc1cccc2c1CCCC2CCCN1CCN(C2CCCCC2)CC1 (configuration not stated) | 13.2 µM (active)
Nc1nc(F)nc2c1ncn2[C@@H]1O[C@H](COP(=O)(O)O)[C@@H](O)[C@H]1O | inactive
C=C1C(=O)OC(CCCCCCCC)C1C(=O)O (configuration not stated) | 23.5 µM (active)
O=c1cc(-c2ccccc2)oc2cc(O)c(O)c(O)c12 | inactive
O=C1NC(=O)C(=Cc2ccc(-c3ccc(F)cc3)o2)S1 | 7.43 µM (active)
COc1ncc(-c2ccc3nccc(-c4ccnnc4)c3c2)cc1NS(=O)(=O)c1ccc(F)cc1F | 0.0332 µM (active)
CCNc1cc(NC2CCC(O)CC2)nc(Nc2ccc3c(ccn3Cc3ccccc3)c2)n1 (configuration not stated) | 20.9 µM (active)
CC(C)(C)c1cc(C(=O)O)c(NC(=O)Nc2ccc3[nH]ncc3c2)s1 | inactive
COc1ccc(C2CC(c3ccccc3)=NN2c2ccc(S(N)(=O)=O)cc2)cc1 (configuration not stated) | 26.4 µM (active)
CN(C)CCC=C1c2ccccc2COc2ccc(CC(=O)O)cc21 | inactive
COc1cc(N2CCC(N3CCN(C)CC3)CC2)ccc1Nc1ncnc(Nc2ccccc2S(=O)(=O)C(C)C)n1 | 16.6 µM (active)
O=C1Nc2ccc(Cl)cc2C(C#CC2CC2)(C(F)(F)F)O1 (configuration not stated) | 23.5 µM (active)
c1ccc2c(-c3cnn4cc(-c5ccc(N6CCNCC6)cc5)cnc34)ccnc2c1 | 0.935 µM (active)
CC=CCC=CCCC(=O)[C@H]1O[C@@H]1C(N)=O | 20.9 µM (active)
CC(=O)Oc1cc2c(s1)CCN(C(C(=O)C1CC1)c1ccccc1F)C2 (configuration not stated) | 1.48 µM (active)
CC1(C)CCC2=C(O1)c1ccccc1C(=O)C2=O | 20.9 µM (active)
CC(C)n1nc(-c2ccc3oc(N)nc3c2)c2c(N)ncnc21 | 0.0662 µM (active)

assay: Quantitative High-Throughput drug screen in 47 multiple myeloma cell lines against the NCATS MIPE library collection: RPMI8226_ATCC cell viability assay (AID 1919871); details: RPMI8226 myeloma viability, CellTiter-Glo ATP luminescence, 48 h; series mostly up to 45.8 µM
Outline: as §1

Structure (SMILES) | Potency
O=C(N[C@@H](c1ccccc1)[C@@H]1CCCCN1)c1cccc(C(F)(F)F)c1Cl | 1.66 µM (active)
CC[C@H]1OC(=O)[C@H](C)C(=O)[C@H](C)[C@@H](O[C@H]2O[C@H](C)C[C@H](N(C)C)[C@@H]2O)[C@](C)(OC)C[C@@H](C)C(=O)[C@H](C)[C@H]2N(CCCCn3cnc(-c4cccnc4)c3)C(=O)O[C@]12C | 18.7 µM (active)
COC(=O)C1=CO[C@@H](O)[C@@H]2C(CO)=CC[C@@H]12 | 20.9 µM (active)
COc1cccc2c1CCCC2CCCN1CCN(C2CCCCC2)CC1 (configuration not stated) | 14.8 µM (active)
Nc1nc(F)nc2c1ncn2[C@@H]1O[C@H](COP(=O)(O)O)[C@@H](O)[C@H]1O | inactive
CO[C@H]1C[C@@H]2CC[C@@H](C)[C@@](O)(O2)C(=O)C(=O)N2CCCC[C@@H]2C(=O)O[C@H]([C@H](C)C[C@@H]2CC[C@H](OP(C)(C)=O)[C@H](OC)C2)CC(=O)[C@H](C)C=C(C)[C@@H](O)[C@@H](OC)C(=O)[C@H](C)C[C@H](C)C=CC=CC=C1C | inactive
OC[C@H]1O[C@@H](Oc2cc(O)cc(C=Cc3ccc(O)cc3)c2)[C@H](O)[C@@H](O)[C@H]1O | inactive
CC(C)(C)c1cc(C(=O)O)c(NC(=O)Nc2ccc3[nH]ncc3c2)s1 | inactive
CN(C)CCC=C1c2ccccc2COc2ccc(CC(=O)O)cc21 | inactive
NC(=O)NN=Cc1ccc([N+](=O)[O-])o1 | inactive
CCCCCNC(=O)N1CCC(CN(Cc2ccc(Cl)cc2)Cc2ccc([N+](=O)[O-])s2)C1 (configuration not stated) | 26.4 µM (active)
